# Screening results from PubChem.
# ELG1 genotox: genotoxicity induction in ELG1-luciferase HEK293T cells; AID 504466; HEK293T ELG1-luciferase reporter, luminescence, 16 h; actives 1.3% (n = 330,000); Potency, µM (series often up to 46 µM), without a hit: at the highest dose activity change, positive = activation, most hits filed as activators; note: % of control where 0% means no effect; nearly all actives have a fitted effect of over 60% in size
#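 After overnight (16 hr) compound treatment at 37 °C, ELG1-luciferase HEK293T cells were lysed with ONE-Glo; luminescence quantified 30 min later at room temperature.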
# ELG1 DNA repair: inhibitors of ELG1-dependent DNA repair in HEK293T cells | HEK293T ELG1-luciferase reporter, luminescence, 16 h; DNA damage induced by 5-fluorouridine | Potency, µM (series often up to 46.1 µM), inactives show at the top dose activity change, negative = inhibition, hits mostly inhibitors | actives 2.3% (n = 330,000); note: % is set by controls: 0 for no effect and ±100 for the full control effect; nearly all actives have a fitted effect of over 55% in size
#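 In this reporter screen, reduction of luminescence relative to DMSO vehicle indicated activity. Compounds and 5-fluorouridine were added together to 2,000 cells per well, incubated for 16 hr at 37 °C, then developed with ONE-Glo.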
# Rab9 promoter act: activators of Rab9 promoter; Huh7 Rab9 promoter-luciferase reporter, luminescence, 24 h; Potency, µM (series often up to 9.22 µM), for the others: at the top dose activation, negative = inhibition, actives largely listed as activators; actives 2.8% (n = 320,000); AID 485297; note: % of control where 0% means no effect; nearly all actives have a fitted effect of over 60% in size
#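 Luminescence from Amplite-detected luciferase (10 minutes, ambient) reports Rab9 promoter activation. Before that, stable Rab9-luciferase Huh7 cells (1500/well, reduced-serum OP-MEM I plus 10% FBS) were exposed to compound for 24 hours at 37C.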
# SMN2 splice enh: enhancers of SMN2 splice variant expression; Potency, µM (top dose mostly 46.1 µM), for inactives: at the top dose activity change, positive = activation, usual class: activators; actives 2.8% (n = 210,000); AID 1458; HEK293 SMN2-luciferase splicing reporter, luminescence, 30-36 h; note: % of control where 0% means no effect; nearly all actives have a fitted effect of over 55% in size
#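 qHTS luciferase splicing reporter: luminescence rises when SMN2 exon 7 is included in transfected HEK293 cells. Compound exposure lasted 30-36 h at 37C, with 4.5 mM final sodium butyrate as control, followed by a ONE-Glo read.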
# NPC1 prom act: activates the NPC1 promoter; Huh7 NPC1 promoter luciferase reporter, 24 h; Potency, µM (titrated, usually from 9.22 µM), without a hit: at the highest dose activation, hits mostly activators; actives 2.4% (n = 320,000); AID 485313; note: % of control where 0% means no effect; nearly all actives have a fitted effect of over 60% in size
#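 Stably transfected Huh7 (NPC1 promoter→luciferase), 1500 cells/well in Opti-MEM + 10% FBS, 2 h settle, then compound 24 h at 37 °C. Luminescence after 10 min with Amplite reagent.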
# FLuc modulator: counter-screen for miR-21 project: firefly luciferase inhibitors or activators. P08659. purified FLuc, Km substrates, luminescence inhibition. Potency, µM (doses to about 57.5 µM), for the others: at the highest dose activity change, negative = inhibition, hits mostly inhibitors. actives 6.9% (n = 360,000). AID 588342;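 note: plate controls were vehicle for no effect and reference inhibitor for full effect; nearly all actives have a fitted effect of over 55% in size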
# Target sequence (P08659 whole entry, looked up): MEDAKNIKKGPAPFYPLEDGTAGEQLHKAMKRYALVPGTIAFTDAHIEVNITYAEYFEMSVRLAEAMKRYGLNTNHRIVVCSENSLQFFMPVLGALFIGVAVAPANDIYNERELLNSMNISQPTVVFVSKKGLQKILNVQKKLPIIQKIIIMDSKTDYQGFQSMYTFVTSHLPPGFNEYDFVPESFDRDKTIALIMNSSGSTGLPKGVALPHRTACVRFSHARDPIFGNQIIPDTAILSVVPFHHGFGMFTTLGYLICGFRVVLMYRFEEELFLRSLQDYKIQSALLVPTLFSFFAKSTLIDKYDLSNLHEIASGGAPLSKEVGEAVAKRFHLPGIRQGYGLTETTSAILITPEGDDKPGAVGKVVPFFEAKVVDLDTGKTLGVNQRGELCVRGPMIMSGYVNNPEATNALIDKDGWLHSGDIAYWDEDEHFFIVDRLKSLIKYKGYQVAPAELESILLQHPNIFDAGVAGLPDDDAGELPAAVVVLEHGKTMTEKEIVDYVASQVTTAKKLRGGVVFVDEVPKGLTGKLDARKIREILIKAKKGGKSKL
#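 Purified P. pyralis luciferase, 10 nM final, with Km-level 10 uM D-luciferin and 10 uM ATP in 50 mM Tris acetate pH 7.5, 10 mM Mg acetate, 0.01% Tween-20, 0.05% BSA; 6-point qHTS titration about 60 µM downward; luminescence read.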
# * marks the source's active call; other numbers are inactive results; ? = inconclusive; · = not tested or not shown. Sampled rows, rich in hits. Any-hit rate of the full collection: about 9.4%. Calls come from the whole dose curve; as a rule, active = well fitted curve in the direction sought with a large enough effect; inconclusive = small, poorly fitted or top-dose-only effect, or another doubt; inactive = no such curve, though single readings can be large; an effect the other way counts as inactive or inconclusive. Potency is the fitted concentration of half-maximal effect.
SMILES,ELG1 genotox,ELG1 DNA repair,Rab9 promoter act,SMN2 splice enh,NPC1 prom act,FLuc modulator
Cc1ccc(-n2ncc3c(NCc4ccco4)ncnc32)cc1C,?,?,3.55µM*,15.8µM*,2.82µM*,13.5µM*
O=C(Nc1cc2c(cc1C(=O)c1ccccc1Br)OCCO2)c1ccccc1,·,·,·,-25.2%,·,-15.2%
Cc1ccc(S(=O)(=O)Nc2cc(=O)[nH]c(SCC(=O)Nc3cccc(C)c3)n2)cc1,-7.3%,?,-0.5%,·,-0.1%,19µM*
CCc1ccc(Nc2nnc(SCC(=O)NC(=O)c3cccn3C)s2)cc1,?,?,-6.1%,11.0%,1.1%,?
Cc1cc(C(=O)COc2ccc(F)cc2Br)c(C)n1C1CC1,-0.5%,?,?,·,16.8%,10.7µM*
COC(=O)Cn1c(=NC(=O)c2ccc([N+](=O)[O-])s2)sc2cc(Br)ccc21,10.2%,?,-2.3%,16.8%,-3.5%,-18.4%
Cc1ccc(Cl)cc1Nc1nn2c(=O)c3ccc(C(=O)NCc4ccc(F)cc4)cc3nc2s1,·,·,·,·,·,0.0%
O=C(CSc1nnc(SCc2cccc3ccccc23)s1)c1ccc2c(c1)OCO2,2.4%,-1.0%,12.5%,3.3%,3.7%,?
CCOC(=O)c1sc(NC(=O)c2ccc(CC)s2)nc1C,2.59µM*,?,23.3%,2µM*,-2.9%,?
CCC(=O)Nc1ccc(S(=O)(=O)N2CCC(c3nc4ccccc4[nH]3)CC2)cc1,-7.5%,18.3µM*,0.8%,·,0.2%,1.4%
CCOc1cc(NC(=O)c2ccco2)c(OCC)cc1NC(=O)c1ccco1,-6.8%,-9.3%,2.9%,·,10.0%,1.4%
Cc1ccc(CNC(=O)CCCCCn2c(=O)c3sccc3n(CC(=O)C(C)(C)C)c2=O)cc1,·,·,·,0.7%,·,?
CC1(C)Cc2c(c(N3CCCC3)nc3sc4c(N5CCN(CCO)CC5)ncnc4c23)CO1,-12.2%,8.2µM*,-2.2%,1.2%,-1.8%,-2.7%
CC1=C(C(=O)Nc2ccc(C)cc2C)C(c2cc(Br)ccc2F)n2ncc(C(=O)Nc3ccc(C)cc3)c2N1 (stereo not drawn),·,·,·,·,·,-1.7%
CC(C)Oc1ccc(C(=O)NC(Cc2c[nH]c3ccccc23)C(=O)NN)cc1 (stereo not drawn),2.2%,0.0%,2.7%,·,-3.0%,12µM*
COc1cccc(C2CC(=O)Nc3cc4c(cc32)OCCO4)c1OC (stereo not drawn),·,·,·,-15.1%,·,-9.0%
CCN(CC)C(=O)[C@H]1CC(CC(=O)NCC23CC4CC(CC(C4)C2)C3)C(=O)N2CCc3c([nH]c4ccc(OC)cc34)[C@]12C (stereo partly drawn),-9.4%,23.1µM*,·,·,·,·
CCOC(=O)c1c(C)[nH]c(CCC(=O)Nc2cc(C)ccc2OC)c1C,·,·,·,·,·,6.7%
Cc1cccc(C(=O)NC(=S)NNC(=O)c2ccccc2Cl)c1,2.3%,-0.2%,2.3%,-52.8%,0.4%,3.3%
COc1cc(Cl)ccc1OCc1cc(C(=O)N2CCCC(OC)C2)no1 (stereo not drawn),5.8µM*,?,1.78µM*,·,2µM*,5.36µM*
N[C@@H](CCS(=O)O)C(=O)O,·,·,·,-3.1%,·,·
CN(C(=O)c1cccnc1)c1nnc(-c2ccccn2)s1,?,?,?,·,?,19µM*
CCOc1ccc(NC(=O)CCc2c(C)nn(-c3ccc(N4CCCCC4)nn3)c2C)cc1,?,?,2.82µM*,·,?,2.69µM*
CCc1ccc(Cn2c(CNS(=O)(=O)c3ccc4c(c3)CCCC4)nc3cccnc32)cc1,·,·,·,·,·,-15.4%
C[C@H](N)CCCP(=O)(O)O,·,·,·,6.9%,·,·
Cc1cccc(C(=O)O/N=C(\N)c2ccccn2)c1,2.59µM*,?,3.98µM*,·,1.58µM*,0.269µM*
COc1cccc(C2N=C(c3ccccc3C)NO2)c1OC (stereo not drawn),?,?,11.9%,·,19.4%,9.53µM*
CCOC(=O)c1c(C)nc2sc(C(N)=O)c(N)c2c1-c1ccc(OC)cc1,-18.5%,13µM*,-5.2%,-2.1%,0.6%,2.3%
